{"source": "PubChem BioAssay AID720518", "about": "(National Center for Advancing Translational Sciences (NCATS), 2013)", "note": "Results filed as inconclusive are left out. Unmarked numbers belong to inactive results. The call rests on the fitted dose curve.", "data": [{"assay": "qHTS for Inhibitors of Cell Surface uPA Generation: Wild-type Protective Antigen (WT-PrAg) Counterscreen for Cherry-picked Compounds; further: 0% is about no effect", "conditions": "cells, WT protective antigen toxicity counterscreen; series mostly up to 115 µM; activity (protection): at the top concentration", "units": {"activity (protection)": "%"}, "values": [{"smiles": "Cc1ccccc1-c1nnc(SCC(=O)NCC2CCCO2)o1", "note": "(stereo not given)", "activity (protection)": 0.534}, {"smiles": "CCC(=O)N1CCC(NC(=O)Nc2ccc(OC(F)(F)F)cc2)CC1", "activity (protection)": -0.144}, {"smiles": "COCCn1nnnc1C(C(C)C)N1CCCC(C)C1", "note": "(stereo not given)", "activity (protection)": 1.85}, {"smiles": "CCOC(=O)c1cc(-c2ccccc2C)n(CC2CC(c3ccc(OC)cc3)=NO2)n1", "note": "(stereo not given)", "activity (protection)": -2.18}, {"smiles": "CS(=O)(=O)c1ccc(Cl)c(NC(=O)COC(=O)CNC(=O)c2cccs2)c1", "activity (protection)": -0.596}, {"smiles": "CN(C)CCNC(=O)Nc1ccc([N+](=O)[O-])cc1", "activity (protection)": -0.439}, {"smiles": "COc1ccc(-c2nn(CCC#N)cc2C(=O)Nc2cccc([N+](=O)[O-])c2)cc1OC", "activity (protection)": -1.26}, {"smiles": "Cc1cc(=O)n2nc(N3CCCC(C(=O)NCc4ccc(Cl)cc4)C3)sc2n1", "note": "(stereo not given)", "activity (protection)": -0.851}, {"smiles": "COc1cccc(C(=O)Cn2c(NCCCO)nc3ccccc32)c1", "activity (protection)": -0.884}, {"smiles": "CCCCNC(=O)c1cc2c(-c3ccc(Cl)cc3)nn(C)c2s1", "activity (protection)": -0.155}, {"smiles": "NC(=O)CC(NC(=O)Cc1cccc2ccccc12)c1ccc(N2CCN(c3ccccc3)CC2)c([N+](=O)[O-])c1", "note": "(stereo not given)", "activity (protection)": 0.0175}, {"smiles": "CCOC(=O)c1c(C)oc2ccc(OC(=O)COc3c(F)c(F)c(F)c(F)c3F)cc12", "activity (protection)": -0.307}, {"smiles": "C=CCn1c(=O)c(C(=O)NCCc2ccc(Cl)cc2)c(O)c2cc(OC)c(OC)cc21", "activity (protection)": 1.13}, {"smiles": "CCCNC(=O)COc1coc(CN2CCN(c3ccccc3OC)CC2)cc1=O", "activity (protection)": -0.447}, {"smiles": "Cn1c(=O)c2c(ncn2CCO)n(C)c1=O", "activity (protection)": -0.0315}, {"smiles": "CCCCN(CC)CCNC(=O)c1cc2cc3ccc(Cl)cc3nc2o1", "activity (protection)": -2}, {"smiles": "CCOc1cc(/C=N/Nc2cc(C)nc3ccc(C)cc23)ccc1O", "activity (protection)": -0.441}, {"smiles": "Cc1ccc(CC2CC(=O)N(c3cc(C)ccc3C)C2=O)cc1", "note": "(stereo not given)", "activity (protection)": 2.84}, {"smiles": "CC(=O)NS(=O)(=O)c1ccc(NC(=O)c2cccc(OCc3c(C)noc3C)c2)cc1", "activity (protection)": 0.921}, {"smiles": "CCCc1nn2c(=O)cc(CSCC(=O)Nc3ccccc3)nc2s1", "activity (protection)": 1.46}, {"smiles": "O=C1NCCN1C(=O)N(c1ccccc1)c1ccccc1", "activity (protection)": -0.281}, {"smiles": "Cc1ccc(S(=O)(=O)N2CCN(C(=O)c3n[nH]c(=O)c4ccccc34)CC2)cc1", "activity (protection)": -0.765}, {"smiles": "COc1cc2oc(=O)ccc2cc1[C@H](O)[C@@H](O)C(C)(C)O", "activity (protection)": -0.25}, {"smiles": "CC1CCCN(C(=O)c2ccc(CNc3c(N4CCCCC4)c(=O)c3=O)cc2)C1", "note": "(stereo not given)", "activity (protection)": 0.517}, {"smiles": "Cc1ccc(NC(=O)CSc2nncn2N)cc1C", "activity (protection)": 2.11}, {"smiles": "OCC1CCCCN1CC(O)COC(c1ccc(F)cc1)c1ccc(F)cc1", "note": "(stereo not given)", "activity (protection)": 0.726}, {"smiles": "COCCNC(=O)C(c1c[nH]c2ccccc12)N(C(=O)c1snc(C(N)=O)c1N)c1cccc(OC)c1", "note": "(stereo not given)", "activity (protection)": 2.82}, {"smiles": "CCOc1ccccc1CN1CCCC(CNS(=O)(=O)c2ccc(OC)cc2)C1", "note": "(stereo not given)", "activity (protection)": -1.27}, {"smiles": "C=CCc1cc(S(=O)(=O)c2ccc(O)c(CC=C)c2)ccc1O", "activity (protection)": 4.47}, {"smiles": "Cc1cc(C)cc(NC(=O)COC(=O)CCn2c(C)csc2=O)c1", "activity (protection)": 0.0327}, {"smiles": "CCCNC(=O)C1CCC(CNS(=O)(=O)c2ccc3c(c2)CC(C)N3C(C)=O)CC1", "note": "(stereo not given)", "activity (protection)": -0.174}, {"smiles": "Cc1cccc(C(=O)Nc2cc(=O)n(C)c(=O)n2C)c1", "activity (protection)": -1.45}, {"smiles": "Cc1ccc(-n2cccc2C(=O)NS(=O)(=O)c2ccc(C)cc2)cc1", "activity (protection)": -0.321}, {"smiles": "COc1ccc(C(=O)NCCOC(C)C)cc1OC1CCN(C(C)=O)CC1", "activity (protection)": -0.503}, {"smiles": "COc1ccc(NC(=O)/C(N=Nc2cc(S(=O)(=O)Nc3ccc(OC)cc3)ccc2OC)=C(\\C)O)cc1", "activity (protection)": -1.2}, {"smiles": "CCOC(=O)C1=CC[C@@H](c2cc3ccc(OC)cc3n2C)N(S(=O)(=O)c2ccc(C)cc2)[C@H]1C(=O)OCC", "activity (protection)": -1.05}, {"smiles": "COc1ccc(N2CCN(C3CCN(S(=O)(=O)c4ccc(F)cc4)CC3)CC2)cc1", "activity (protection)": -0.637}, {"smiles": "Cc1ccc(-n2ncc(C(=O)NC3CC3)c2C2CCN(C(=O)OC(C)(C)C)CC2)cc1", "activity (protection)": 1.41}, {"smiles": "COc1ccc(CCNC(=O)Cn2cccc2C(=O)c2ccccc2)c(OC)c1", "activity (protection)": -1.11}, {"smiles": "O=C(NNC(=O)c1cccnc1)c1ccncc1", "activity (protection)": -0.865}]}]}
